Source: ChEMBL document CHEMBL1157539, “Thousands of chemical starting points for antimalarial lead identification” (Nature, 2010)

How the values were obtained:
Type in all cases: functional
Plasmodium falciparum [1] = assay: GSK_TCMDC: Inhibition of Plasmodium falciparum 3D7 in whole red blood cells, using parasite LDH activity as an index of growth. Test compounds present at 2uM
Plasmodium falciparum [2] = assay: GSK_TCMDC: Inhibition of Plasmodium falciparum Dd2 in whole red blood cells, using parasite LDH activity as an index of growth. Test compounds present at 2uM
HepG2 = assay: GSK_TCMDC: Percent inhibition of human HepG2 cell line. Test compounds present at 10uM.

| SMILES | Inhibition (Plasmodium falciparum [1]) [%] | Inhibition (Plasmodium falciparum [2]) [%] | Inhibition (HepG2) [%] |
| --- | --- | --- | --- |
| Cc1cc2c(cc1C(F)(F)F)N(C(=O)Nc1cc(OCCN(C)C)cc(C(F)(F)F)c1)CC2.Cl | 100 | 19 | 16 |
| Fc1cc(Cl)ccc1Nc1ccnc2cc(I)ccc12 | 90 | 10 | 11 |
| Fc1ccc2[nH]c(-c3cccc(-c4ccc(CNCc5cnn(-c6ccccc6)n5)cc4)c3)nc2c1.O=C(O)C(F)(F)F | 98 | 22 | 18 |
| Cc1nc2nc(N)nc(N)c2c(C)c1Cc1ccc(C(N)=O)cc1.Cl | 97 | 0 | 55 |
| CC(C)(C)c1ccc(CNC(=O)c2cc(CNC3CCNC3)ccc2O)cc1 (stereo unspecified) | 94 | 1 | 0 |
| COc1ccc2nc(-c3ccccc3)cc(NCCN(C)C)c2c1 | 100 | 23 | 0 |
| CC(C)c1ccc(OCC(O)CN(C)C(C)C(O)c2ccccc2)c(Br)c1.Cl (stereo unspecified) | 95 | 97 | 36 |
| CCCCCCCc1[nH]c2ccccc2c(=O)c1C | 97 | 96 | 48 |
| O=c1cc(NCCCNCc2cccc3c2OC(F)(F)O3)[nH]c2ccccc12 | 88 | 15 | 4 |
| O=C(Nc1ccc2c(c1)CCC2)c1ccc(N2CCN(c3ccncc3)CC2)cc1.O=C(O)C(F)(F)F | 100 | 75 | 72 |
| O=S(=O)(c1ccc(NC(S)=NN=Cc2ccccn2)cc1)N1CCCCC1 | 98 | 56 | 43 |
| COc1cc2nc(N3CCC(CNC(=O)c4ccc(-c5ccc(C(F)(F)F)cc5)cc4)CC3)nc(N)c2cc1OC | 100 | 100 | 94 |
